Experimental data as given in the supplement of paper PMC11001985.

Compound: C#CCNC(=O)CCSSCCC(=O)NCCc1ccc(C=O)c(C=O)c1
Assay: lysine labeling ratio R10:1 (500 µM / 50 µM probe), SILAC-ABPP in living cells; higher = lower intrinsic lysine reactivity toward the probe, active = 2 or less
Conditions: HeLa; probe concentrations 500 vs 50 µM
Procedure, shortened: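 For each lysine, R is the median over forward and reverse replicates of the filtered median MS1 peptide ratio of high probe to low probe. The probe, an alkyne-tagged, disulfide-linked lysine probe, was given at 500 µM or 50 µM to living SILAC light and heavy HeLa cells in PBS at room temperature, with label swaps. Values are capped at 20.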

UniProt P26038, sequence (P26038 whole entry): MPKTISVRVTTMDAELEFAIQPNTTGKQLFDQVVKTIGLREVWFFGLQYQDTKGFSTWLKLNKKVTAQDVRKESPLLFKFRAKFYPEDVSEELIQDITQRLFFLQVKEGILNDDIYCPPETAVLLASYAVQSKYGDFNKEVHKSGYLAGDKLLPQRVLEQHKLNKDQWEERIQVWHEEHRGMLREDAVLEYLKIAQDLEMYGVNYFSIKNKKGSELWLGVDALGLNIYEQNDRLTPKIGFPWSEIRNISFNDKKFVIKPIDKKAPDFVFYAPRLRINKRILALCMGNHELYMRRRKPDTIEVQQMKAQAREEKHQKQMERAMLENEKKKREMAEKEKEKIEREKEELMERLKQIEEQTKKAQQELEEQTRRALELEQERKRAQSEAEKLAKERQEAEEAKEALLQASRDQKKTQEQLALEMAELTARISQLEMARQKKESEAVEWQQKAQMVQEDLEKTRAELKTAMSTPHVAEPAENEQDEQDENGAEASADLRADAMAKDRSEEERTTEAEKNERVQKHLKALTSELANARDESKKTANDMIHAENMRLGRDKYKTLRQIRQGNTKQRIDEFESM
UniProt P08069, sequence (P08069 whole entry, looked up): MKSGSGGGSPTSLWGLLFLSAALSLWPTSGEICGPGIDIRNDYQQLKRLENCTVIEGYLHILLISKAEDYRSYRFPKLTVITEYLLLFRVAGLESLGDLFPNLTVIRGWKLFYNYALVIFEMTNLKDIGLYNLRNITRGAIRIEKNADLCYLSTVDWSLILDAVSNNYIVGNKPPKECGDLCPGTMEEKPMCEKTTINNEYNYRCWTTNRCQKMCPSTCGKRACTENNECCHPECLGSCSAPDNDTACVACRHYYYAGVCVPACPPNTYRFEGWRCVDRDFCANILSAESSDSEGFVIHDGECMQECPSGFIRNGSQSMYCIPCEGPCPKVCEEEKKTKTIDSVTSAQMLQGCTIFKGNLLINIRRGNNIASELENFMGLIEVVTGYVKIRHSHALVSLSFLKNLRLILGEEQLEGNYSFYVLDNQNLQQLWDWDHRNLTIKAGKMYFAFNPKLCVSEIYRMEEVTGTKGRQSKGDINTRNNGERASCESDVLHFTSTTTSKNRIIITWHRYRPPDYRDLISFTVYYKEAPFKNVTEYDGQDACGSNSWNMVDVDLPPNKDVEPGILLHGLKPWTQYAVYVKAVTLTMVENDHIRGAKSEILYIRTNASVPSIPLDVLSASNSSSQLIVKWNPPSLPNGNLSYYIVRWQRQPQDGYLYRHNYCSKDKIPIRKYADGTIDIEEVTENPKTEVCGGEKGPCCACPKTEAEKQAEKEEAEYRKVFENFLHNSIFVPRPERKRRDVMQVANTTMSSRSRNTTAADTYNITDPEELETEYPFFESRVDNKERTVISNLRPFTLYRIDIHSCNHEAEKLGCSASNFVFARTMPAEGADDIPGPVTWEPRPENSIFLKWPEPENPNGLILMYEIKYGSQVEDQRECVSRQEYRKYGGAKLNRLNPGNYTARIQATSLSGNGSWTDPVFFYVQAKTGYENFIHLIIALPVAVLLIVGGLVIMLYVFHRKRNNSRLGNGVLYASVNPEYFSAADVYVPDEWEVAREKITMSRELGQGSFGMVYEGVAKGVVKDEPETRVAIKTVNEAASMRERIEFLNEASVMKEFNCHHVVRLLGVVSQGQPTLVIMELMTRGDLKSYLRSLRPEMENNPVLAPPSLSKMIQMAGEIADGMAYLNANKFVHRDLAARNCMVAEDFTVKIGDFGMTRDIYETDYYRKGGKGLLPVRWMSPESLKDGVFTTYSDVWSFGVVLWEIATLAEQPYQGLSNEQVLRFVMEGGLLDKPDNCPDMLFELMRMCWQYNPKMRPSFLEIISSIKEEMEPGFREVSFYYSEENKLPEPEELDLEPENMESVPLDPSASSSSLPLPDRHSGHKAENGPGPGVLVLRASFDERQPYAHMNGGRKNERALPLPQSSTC
UniProt P50454, sequence (P50454 whole entry): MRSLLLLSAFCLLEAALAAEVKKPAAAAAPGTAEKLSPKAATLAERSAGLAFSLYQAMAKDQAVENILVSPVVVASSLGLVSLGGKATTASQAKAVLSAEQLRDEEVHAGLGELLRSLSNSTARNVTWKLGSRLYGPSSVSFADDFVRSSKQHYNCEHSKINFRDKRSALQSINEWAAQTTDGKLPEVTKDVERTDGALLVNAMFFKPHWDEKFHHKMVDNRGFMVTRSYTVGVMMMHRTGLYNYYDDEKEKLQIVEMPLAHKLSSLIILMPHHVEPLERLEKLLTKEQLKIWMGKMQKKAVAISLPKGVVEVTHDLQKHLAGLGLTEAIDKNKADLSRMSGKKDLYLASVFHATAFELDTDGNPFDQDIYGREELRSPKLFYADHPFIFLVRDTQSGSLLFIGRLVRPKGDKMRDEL
UniProt O00154, sequence (O00154 whole entry): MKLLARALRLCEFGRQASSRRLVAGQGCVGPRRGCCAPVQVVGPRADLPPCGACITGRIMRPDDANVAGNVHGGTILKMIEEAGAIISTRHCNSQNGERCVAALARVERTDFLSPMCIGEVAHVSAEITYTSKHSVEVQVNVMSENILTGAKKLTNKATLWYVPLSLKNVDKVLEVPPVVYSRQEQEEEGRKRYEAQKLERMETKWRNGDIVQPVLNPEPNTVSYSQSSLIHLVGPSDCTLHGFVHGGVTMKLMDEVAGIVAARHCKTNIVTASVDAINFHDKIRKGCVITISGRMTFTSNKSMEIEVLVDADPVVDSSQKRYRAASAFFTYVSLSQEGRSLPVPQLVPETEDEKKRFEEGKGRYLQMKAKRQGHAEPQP
UniProt Q9H7Z7, sequence (Q9H7Z7 whole entry): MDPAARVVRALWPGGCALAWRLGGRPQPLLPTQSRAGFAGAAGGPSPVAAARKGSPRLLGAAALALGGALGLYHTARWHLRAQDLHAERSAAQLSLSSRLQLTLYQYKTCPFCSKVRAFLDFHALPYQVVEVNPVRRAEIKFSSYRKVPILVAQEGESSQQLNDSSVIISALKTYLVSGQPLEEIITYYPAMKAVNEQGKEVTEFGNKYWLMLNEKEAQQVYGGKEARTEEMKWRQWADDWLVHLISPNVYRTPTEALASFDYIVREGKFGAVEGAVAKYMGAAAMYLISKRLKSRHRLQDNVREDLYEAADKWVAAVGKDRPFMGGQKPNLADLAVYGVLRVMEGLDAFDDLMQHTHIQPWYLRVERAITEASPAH
UniProt P54756, sequence (P54756 whole entry): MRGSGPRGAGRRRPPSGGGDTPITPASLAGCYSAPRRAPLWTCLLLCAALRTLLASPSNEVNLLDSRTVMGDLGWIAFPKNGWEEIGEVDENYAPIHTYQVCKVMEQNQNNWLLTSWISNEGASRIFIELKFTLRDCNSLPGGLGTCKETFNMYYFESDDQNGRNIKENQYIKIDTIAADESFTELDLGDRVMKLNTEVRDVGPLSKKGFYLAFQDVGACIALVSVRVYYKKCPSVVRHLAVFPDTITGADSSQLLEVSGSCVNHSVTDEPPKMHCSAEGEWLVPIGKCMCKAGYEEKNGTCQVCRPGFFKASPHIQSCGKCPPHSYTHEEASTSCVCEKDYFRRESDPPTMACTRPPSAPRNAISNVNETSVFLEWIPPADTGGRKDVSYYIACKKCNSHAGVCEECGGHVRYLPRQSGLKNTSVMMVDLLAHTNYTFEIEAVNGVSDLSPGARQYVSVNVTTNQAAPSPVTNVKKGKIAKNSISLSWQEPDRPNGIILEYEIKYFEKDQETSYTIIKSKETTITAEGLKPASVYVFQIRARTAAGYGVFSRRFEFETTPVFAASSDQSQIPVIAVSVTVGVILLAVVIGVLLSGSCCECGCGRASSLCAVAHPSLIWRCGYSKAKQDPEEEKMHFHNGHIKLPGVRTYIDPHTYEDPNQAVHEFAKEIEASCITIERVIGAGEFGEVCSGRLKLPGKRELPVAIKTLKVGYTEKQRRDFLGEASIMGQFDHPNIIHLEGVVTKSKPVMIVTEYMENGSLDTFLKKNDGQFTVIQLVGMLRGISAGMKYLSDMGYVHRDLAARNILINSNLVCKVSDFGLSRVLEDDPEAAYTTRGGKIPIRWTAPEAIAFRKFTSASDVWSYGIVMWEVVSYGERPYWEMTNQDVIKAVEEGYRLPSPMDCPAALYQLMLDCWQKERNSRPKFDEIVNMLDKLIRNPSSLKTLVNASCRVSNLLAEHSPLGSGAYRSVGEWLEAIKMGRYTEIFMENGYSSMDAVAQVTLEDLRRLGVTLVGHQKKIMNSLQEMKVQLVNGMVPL
UniProt Q14247, sequence (Q14247 whole entry): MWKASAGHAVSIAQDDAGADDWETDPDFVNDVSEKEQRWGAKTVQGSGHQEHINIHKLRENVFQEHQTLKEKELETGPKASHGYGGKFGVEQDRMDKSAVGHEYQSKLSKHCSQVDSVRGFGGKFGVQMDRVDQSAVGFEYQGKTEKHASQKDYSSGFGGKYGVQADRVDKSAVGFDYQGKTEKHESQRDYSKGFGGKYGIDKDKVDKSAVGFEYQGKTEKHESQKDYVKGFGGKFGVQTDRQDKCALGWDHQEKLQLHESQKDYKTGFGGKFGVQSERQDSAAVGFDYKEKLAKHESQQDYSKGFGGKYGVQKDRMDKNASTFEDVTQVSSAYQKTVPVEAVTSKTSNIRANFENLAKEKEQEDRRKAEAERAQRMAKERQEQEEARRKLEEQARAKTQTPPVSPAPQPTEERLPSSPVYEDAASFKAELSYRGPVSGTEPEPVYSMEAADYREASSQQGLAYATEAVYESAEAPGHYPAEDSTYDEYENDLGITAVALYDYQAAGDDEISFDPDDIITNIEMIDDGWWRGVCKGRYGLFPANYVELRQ
UniProt P12429, sequence (P12429 whole entry): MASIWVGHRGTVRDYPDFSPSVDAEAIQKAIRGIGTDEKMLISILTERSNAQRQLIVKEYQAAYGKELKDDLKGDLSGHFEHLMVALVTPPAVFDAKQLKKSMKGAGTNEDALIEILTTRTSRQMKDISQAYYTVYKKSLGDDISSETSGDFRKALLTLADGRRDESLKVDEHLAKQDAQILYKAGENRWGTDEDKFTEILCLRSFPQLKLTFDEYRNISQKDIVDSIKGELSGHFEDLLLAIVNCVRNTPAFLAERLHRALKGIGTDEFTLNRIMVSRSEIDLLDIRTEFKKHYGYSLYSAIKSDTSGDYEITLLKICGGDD

Target | lysine labeling ratio R10:1
UniProt P62244 (lysine site: K71) | 3.24 (inactive)
DDX3X (lysine site: K81) (UniProt O00571) | 2.77 (inactive)
CTTN (lysine site: K87) (UniProt Q14247) | 2.06 (inactive)
UniProt P09758 (lysine site: K138) | 5.06 (inactive)
DDX5 (lysine site: K470) (UniProt P17844) | 4.7 (inactive)
SERPINH1 (lysine site: K94) (UniProt P50454) | 3.29 (inactive)
TCP1 (lysine site: K400) (UniProt P17987) | 2.68 (inactive)
CACNA2D1 (lysine site: K586) (UniProt P54289) | 2.9 (inactive)
SPTBN1 (lysine site: K1684) (UniProt Q01082) | 1.83 (active)
CD58 (lysine site: K62) (UniProt P19256) | 5.48 (inactive)
EPHA5 (lysine site: K194) (UniProt P54756) | 2.4 (inactive)
LRPAP1 (lysine site: K107) (UniProt P30533) | 1.78 (active)
IGF2R (lysine site: K1285) (UniProt P11717) | 0.936 (active)
ACTN4 (lysine site: K643) (UniProt O43707) | 7.08 (inactive)
SLC39A6 (lysine site: K143) (UniProt Q13433) | 4.18 (inactive)
MSN (lysine site: K3) (UniProt P26038) | 8.6 (inactive)
PTGES2 (lysine site: K225) (UniProt Q9H7Z7) | 1.93 (active)
UniProt Q15149 (lysine site: K3925) | 3.1 (inactive)
CD109 (lysine site: K952) (UniProt Q6YHK3) | 0.643 (active)
ECH1 (lysine site: K231) (UniProt Q13011) | 1.7 (active)

Target | lysine labeling ratio R10:1
IGF1R (lysine site: K502) (UniProt P08069) | 2.64 (inactive)
UniProt Q16629 (lysine site: K24) | 3 (inactive)
ATP2A2 (lysine site: K757) (UniProt P16615) | 1.36 (active)
MYH9 (lysine site: K1219) (UniProt P35579) | 2.49 (inactive)
PRDX6 (lysine site: K63) (UniProt P30041) | 2.85 (inactive)
PLOD2 (lysine site: K412) (UniProt O00469) | 7.56 (inactive)
ATP1B1 (lysine site: K277) (UniProt P05026) | 17.2 (inactive)
ITGA6 (lysine site: K680) (UniProt P23229) | 2.82 (inactive)
RPS3 (lysine site: K62) (UniProt P23396) | 3.22 (inactive)
MET (lysine site: K595) (UniProt P08581) | 1.67 (active)
MSN (lysine site: K360) (UniProt P26038) | 2.83 (inactive)
UniProt P62913 (lysine site: K159) | 2.96 (inactive)
GPC1 (lysine site: K236) (UniProt P35052) | 3.17 (inactive)
TFRC (lysine site: K358) (UniProt P02786) | 1.48 (active)
ANXA3 (lysine site: K184) (UniProt P12429) | 1.13 (active)
UniProt Q9BZM4 (lysine site: K148) | 2.1 (inactive)
ACOT7 (lysine site: K198) (UniProt O00154) | 2.95 (inactive)
LAMC1 (lysine site: K1041) (UniProt P11047) | 2.18 (inactive)
LMO7 (lysine site: K305) (UniProt Q8WWI1) | 3.84 (inactive)
IGF1R (lysine site: K892) (UniProt P08069) | 3.9 (inactive)
